Measured values taken from PubChem BioAssay (EPA / NIEHS).
Activity calls are given as the source filed them. Rule for the calls: active = hit-call score of the fitted dose curve at least 0.9, where 1 is the maximum; inactive = score below 0.9.

Assays:
Details in all cases: mRNA level, 48 h; actives raise or lower the signal
[1] = read-out: Insulin-like growth factor-binding protein 1 (IGFBP1), IGFBP1 (gene 3484); assay: LTEA_HepaRG_IGFBP1: Life Technologies and Expression Analysis (LTEA) Assay for Insulin-like growth factor-binding protein 1 (IGFBP1) using HepaRG (AID 2283508)
Summary of the method: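 qRT-PCR mRNA read-out (TaqMan, Fluidigm array), normalised to three housekeeping genes; HepaRG cells, 48 h exposure, 8-pt half-log series from 100 uM, 0.5% DMSO vehicle; bidirectional curve fit vs DMSO baseline.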

[2] = read-out: Interleukin 6 (IL6), IL6 (gene 3569); assay: LTEA_HepaRG_IL6: Life Technologies and Expression Analysis (LTEA) Assay for Interleukin 6 (IL6) using HepaRG (AID 2283509)
Summary of the method: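 Transcript levels, normalized to three housekeeping genes, were quantified by qRT-PCR after 48 h chemical treatment of HepaRG cells. Eight-point half-log series from 100 uM in 0.5% DMSO, duplicates. Fitted both directions against DMSO baseline.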

[3] = read-out: Interleukin 6 Receptor (IL6R), IL6R (gene 3570); assay: LTEA_HepaRG_IL6R: Life Technologies and Expression Analysis (LTEA) Assay for Interleukin 6 Receptor (IL6R) using HepaRG (AID 2283510)
Summary of the method: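 Cells were thawed, plated and cultured 48 h, then medium was changed to serum-free induction medium. Chemicals were added in duplicate (100 uM top, half-log steps, 0.5% DMSO) for 48 h. Lysates were analyzed by qRT-PCR for IL6R expression.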

[4] = read-out: Keratin 19 (KRT19), KRT19 (gene 3880); assay: LTEA_HepaRG_KRT19: Life Technologies and Expression Analysis (LTEA) Assay for Keratin 19 (KRT19) using HepaRG (AID 2283512)
Summary of the method: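 HepaRG, 48 h chemical exposure, 8-pt half-log CRC from 100 uM, 0.5% DMSO vehicle, duplicates. Readout: TaqMan qRT-PCR of KRT19 mRNA, housekeeping-normalized (ACTB/GAPDH/POLR2A). Bidirectional fit vs DMSO baseline.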

[5] = read-out: JUN Transcription Factor, JUN (gene 3725); assay: LTEA_HepaRG_JUN: Life Technologies and Expression Analysis (LTEA) Assay for JUN Transcription Factor using HepaRG (AID 2283513)
Summary of the method: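 Read-out is JUN transcript level by TaqMan qRT-PCR, normalized to ACTB, GAPDH and POLR2A, after 48 h chemical treatment of HepaRG cells. Concentration-response spanned eight half-log points up to 100 uM in 0.5% DMSO.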

[6] = read-out: Lipase C (LIPC), LIPC (gene 3990); assay: LTEA_HepaRG_LIPC: Life Technologies and Expression Analysis (LTEA) Assay for Lipase C (LIPC) using HepaRG (AID 2283514)
Summary of the method: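 LIPC expression was quantified by qRT-PCR against three housekeeping genes (ACTB, GAPDH, POLR2A). Differentiated human HepaRG cells received eight half-log doses (top 100 uM, 0.5% DMSO) in duplicate for 48 h; fitting bidirectional relative to DMSO.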

[7] = read-out: Lipoprotein lipase (LPL), LPL (gene 4023); assay: LTEA_HepaRG_LPL: Life Technologies and Expression Analysis (LTEA) Assay for Lipoprotein lipase (LPL) using HepaRG (AID 2283515)
Summary of the method: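 LPL transcript levels quantified by TaqMan qRT-PCR against three housekeeping genes after 48 h chemical treatment of HepaRG cells. Eight-point half-log series from 100 uM in 0.5% DMSO, tested in duplicate; bidirectional fitting versus vehicle.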

[8] = read-out: MicroRNA 122 (MIR122), gene 406906; assay: LTEA_HepaRG_MIR122: Life Technologies and Expression Analysis (LTEA) Assay for MicroRNA 122 (MIR122) using HepaRG (AID 2283516); note: the transcript read is the microRNA miR-122
Summary of the method: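 Human liver HepaRG cultures receive test chemicals for 48 h at eight half-log concentrations from 100 uM. Expression is quantified by qRT-PCR with ACTB/GAPDH/POLR2A normalization and fitted bidirectionally against 0.5% DMSO.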

[9] = read-out: matrix metalloproteinase-10 (MMP10), MMP10 (gene 4319); assay: LTEA_HepaRG_MMP10: Life Technologies and Expression Analysis (LTEA) Assay for matrix metalloproteinase-10 (MMP10) using HepaRG (AID 2283517)
Summary of the method: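 Expression measured by TaqMan qRT-PCR with ACTB/GAPDH/POLR2A normalisation after 48 h chemical exposure of HepaRG cells. Eight half-log concentrations, top 100 uM, 0.5% DMSO vehicle, duplicates; gain or loss fitted against vehicle.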

MYC, MYC (gene 4609) = assay: LTEA_HepaRG_MYC: Life Technologies and Expression Analysis (LTEA) Assay for MYC using HepaRG (AID 2283518)
Summary of the method: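 qRT-PCR read-out of MYC transcript (Fluidigm TaqMan, housekeeping-normalized) after 48 h chemical exposure of HepaRG cells; eight concentrations, top 100 uM, half-log steps. Bidirectional curve fitting against 0.5% DMSO vehicle baseline.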

[10] = read-out: matrix metalloproteinase-3 (MMP3), MMP3 (gene 4314); assay: LTEA_HepaRG_MMP3: Life Technologies and Expression Analysis (LTEA) Assay for matrix metalloproteinase-3 (MMP3) using HepaRG (AID 2283519)
Summary of the method: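 Fluidigm-based TaqMan qRT-PCR, normalized to ACTB, GAPDH and POLR2A and fitted bidirectionally versus 0.5% DMSO, measured transcript levels. Treatment: duplicate 48 h exposures of HepaRG cells, ~100,000/well, to eight half-log concentrations topping at 100 uM.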

[11] = read-out: Paternally Expressed 10 (PEG10), PEG10 (gene 23089); assay: LTEA_HepaRG_PEG10: Life Technologies and Expression Analysis (LTEA) Assay for Paternally Expressed 10 (PEG10) using HepaRG (AID 2283520);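 for AC50: PEG10 transcript by qRT-PCR normalised to ACTB GAPDH and POLR2A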
Summary of the method: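 Human HepaRG cultures are dosed for 48 h across an eight-point half-log series starting at 100 uM, with 0.5% DMSO as vehicle and baseline. Gain or loss of PEG10 transcript is measured by qRT-PCR and fitted in both directions.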

[12] = read-out: Nuclear factor NF-kappa-B p105 subunit (Homo sapiens) (UniProt P19838); assay: LTEA_HepaRG_NFKB1: Life Technologies and Expression Analysis (LTEA) Assay for Nuclear Factor Kappa B Subunit 1 (NFKB1) using HepaRG (AID 2283521)
Summary of the method: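 Differentiated human HepaRG cells in serum-free induction medium with 0.5% DMSO were exposed for 48 h to eight half-log concentrations, top 100 uM, in duplicate. NFKB1 mRNA measured by Fluidigm TaqMan qRT-PCR, normalised to ACTB, GAPDH and POLR2A; bidirectional fit versus DMSO.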

[13] = read-out: Protein phosphatase 2A (PPP2R4), PTPA (gene 5524); assay: LTEA_HepaRG_PPP2R4: Life Technologies and Expression Analysis (LTEA) Assay for Protein phosphatase 2A (PPP2R4) using HepaRG (AID 2283522)
Summary of the method: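 Cells were plated, cultured 48 h, switched to serum-free induction medium, then dosed for 48 h (8 points, max 100 uM, 0.5% DMSO). RNA was isolated and PPP2R4 expression measured by TaqMan qRT-PCR.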

[14] = read-out: Phosphatase and tensin (PTEN), PTEN (gene 5728); assay: LTEA_HepaRG_PTEN: Life Technologies and Expression Analysis (LTEA) Assay for Phosphatase and tensin (PTEN) using HepaRG (AID 2283523)
Summary of the method: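 Read-out: TaqMan qRT-PCR of PTEN transcript, normalized to three housekeeping genes, fitted in both directions against 0.5% DMSO. Differentiated human HepaRG cultures received chemicals for 48 h, eight-point half-log series topping at 100 uM.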

[15] = read-out: solute carrier (SLC22A1), SLC22A1 (gene 6580); assay: LTEA_HepaRG_SLC22A1: Life Technologies and Expression Analysis (LTEA) Assay for solute carrier (SLC22A1) using HepaRG (AID 2283524)
Summary of the method: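 Transcript level of SLC22A1 quantified by qRT-PCR (normalized to three housekeeping genes) after 48 h chemical exposure of HepaRG cells, eight concentrations up to 100 µM, half-log steps, 0.5% DMSO vehicle. Gain or loss relative to DMSO fitted bidirectionally.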

[16] = read-out: Pyruvate Dehydrogenase Kinase 4 (PDK4), PDK4 (gene 5166); assay: LTEA_HepaRG_PDK4: Life Technologies and Expression Analysis (LTEA) Assay for Pyruvate Dehydrogenase Kinase 4 (PDK4) using HepaRG (AID 2283525)
Summary of the method: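 Readout is qRT-PCR of PDK4 transcript, normalized to three housekeeping genes, with bidirectional fitting against 0.5% DMSO vehicle. Differentiated HepaRG cells were treated 48 h in serum-free induction medium, duplicate wells, eight-point half-log series topping at 100 uM.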

[17] = read-out: NAD(P)H dehydrogenase [quinone] 1 (NQO1), NQO1 (gene 1728); assay: LTEA_HepaRG_NQO1: Life Technologies and Expression Analysis (LTEA) Assay for NAD(P)H dehydrogenase [quinone] 1 (NQO1) using HepaRG (AID 2283526)
Summary of the method: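 Transcript induction or suppression is quantified by qRT-PCR in human HepaRG liver cells dosed for 48 hours. Eight half-log concentrations topping at 100 uM are used, with 0.5% DMSO as vehicle and baseline.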

[18] = read-out: Nuclear factor erythroid 2-related factor 2 (Homo sapiens) (UniProt Q16236); assay: LTEA_HepaRG_NFE2L2: Life Technologies and Expression Analysis (LTEA) Assay for Nuclear factor erythroid 2-related factor 2 (NFE2L2) Transcription Factor using HepaRG (AID 2283527)
Summary of the method: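 NFE2L2 transcript level was read by qRT-PCR (housekeeping ACTB/GAPDH/POLR2A normalisation) after 48 h chemical treatment of HepaRG in serum-free induction medium. Duplicate 8-point half-log curves, top 100 uM, 0.5% DMSO vehicle; up- or down-regulation fitted against vehicle.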

[19] = read-out: Potassium channel subfamily K member 1 (KCNK1), KCNK1 (gene 3775); assay: LTEA_HepaRG_KCNK1: Life Technologies and Expression Analysis (LTEA) Assay for Potassium channel subfamily K member 1 (KCNK1) using HepaRG (AID 2283511)
Summary of the method: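 KCNK1 transcript measured by TaqMan qRT-PCR against three housekeeping genes, after HepaRG cells were treated 48 h with eight half-log concentrations (top 100 uM, 0.5% DMSO). Curves fitted bidirectionally relative to vehicle.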

Measured: AC50

Nuclear factor NF-kappa-B p105 subunit (Homo sapiens), sequence (P19838 whole entry, looked up): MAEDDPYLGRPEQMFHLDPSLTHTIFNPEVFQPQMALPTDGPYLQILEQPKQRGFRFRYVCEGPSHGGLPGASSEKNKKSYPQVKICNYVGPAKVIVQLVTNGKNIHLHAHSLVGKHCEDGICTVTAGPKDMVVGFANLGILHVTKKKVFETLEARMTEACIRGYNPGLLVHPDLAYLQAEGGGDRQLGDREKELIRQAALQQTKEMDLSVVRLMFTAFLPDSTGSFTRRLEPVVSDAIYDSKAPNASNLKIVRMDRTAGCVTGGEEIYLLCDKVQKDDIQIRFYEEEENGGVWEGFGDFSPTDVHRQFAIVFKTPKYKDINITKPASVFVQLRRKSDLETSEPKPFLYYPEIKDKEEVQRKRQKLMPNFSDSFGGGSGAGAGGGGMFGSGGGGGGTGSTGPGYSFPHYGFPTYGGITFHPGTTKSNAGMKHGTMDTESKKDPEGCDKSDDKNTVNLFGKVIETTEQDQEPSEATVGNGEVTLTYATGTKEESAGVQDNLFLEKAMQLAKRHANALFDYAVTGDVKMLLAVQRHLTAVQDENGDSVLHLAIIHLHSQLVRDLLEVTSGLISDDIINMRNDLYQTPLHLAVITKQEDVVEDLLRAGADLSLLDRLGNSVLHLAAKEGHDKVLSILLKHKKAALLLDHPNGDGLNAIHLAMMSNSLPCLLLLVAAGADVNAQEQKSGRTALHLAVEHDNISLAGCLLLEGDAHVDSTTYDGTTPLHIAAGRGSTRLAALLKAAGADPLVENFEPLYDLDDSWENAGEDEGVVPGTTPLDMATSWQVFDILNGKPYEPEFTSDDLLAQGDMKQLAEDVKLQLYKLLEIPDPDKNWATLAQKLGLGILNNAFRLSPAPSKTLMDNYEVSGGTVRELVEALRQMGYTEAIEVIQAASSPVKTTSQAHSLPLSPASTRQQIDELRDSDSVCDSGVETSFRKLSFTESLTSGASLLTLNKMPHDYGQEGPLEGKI
Nuclear factor erythroid 2-related factor 2 (Homo sapiens), sequence (Q16236 whole entry, looked up): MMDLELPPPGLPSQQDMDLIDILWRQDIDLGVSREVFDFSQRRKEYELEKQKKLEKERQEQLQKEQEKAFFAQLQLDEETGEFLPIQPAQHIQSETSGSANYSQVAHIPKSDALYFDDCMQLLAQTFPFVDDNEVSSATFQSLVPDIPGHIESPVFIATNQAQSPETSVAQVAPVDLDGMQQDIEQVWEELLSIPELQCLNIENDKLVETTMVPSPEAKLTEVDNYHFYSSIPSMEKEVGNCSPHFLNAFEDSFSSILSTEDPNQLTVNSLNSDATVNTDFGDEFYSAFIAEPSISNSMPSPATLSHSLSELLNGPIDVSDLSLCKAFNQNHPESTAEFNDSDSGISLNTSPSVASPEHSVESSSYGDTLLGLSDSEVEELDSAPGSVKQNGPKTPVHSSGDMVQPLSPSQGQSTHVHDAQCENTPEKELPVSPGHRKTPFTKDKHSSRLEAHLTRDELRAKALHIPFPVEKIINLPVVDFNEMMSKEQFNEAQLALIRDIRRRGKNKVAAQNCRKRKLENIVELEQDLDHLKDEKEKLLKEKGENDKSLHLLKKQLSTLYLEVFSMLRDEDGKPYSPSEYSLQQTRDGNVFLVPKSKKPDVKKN

CCc1ccc(CCOc2ccc(CC3SC(=O)NC3=O)cc2)nc1 (stereo not given)
active: [1] 82 µM | [2] 88.8 µM | [3] 63.5 µM | [4] 31.3 µM | [6] 82 µM | [7] 9.92 µM | [8] 72.7 µM | [9] 86.3 µM | MYC, MYC (gene 4609) 80.8 µM | [11] 14.2 µM | [13] 50 µM | [15] 66.6 µM | [16] 11.6 µM | [18] 50 µM
inactive: [5] | [10] | [12] | [14] | [17]

CC(C)(C)CC(C)(C)c1ccc(O)c(-n2nc3ccccc3n2)c1
active: [15] 74.5 µM
not listed: [12] | [19]
inactive: all other assays above

COCC(C)OCC(C)O (stereo not given)
not listed: [12]
inactive: all other assays above

CC(=O)CC(C)(C)O
active: MYC, MYC (gene 4609) 0.118 µM
not listed: [19]
inactive: all other assays above

C=C(C)C(=O)OCCC(F)(F)C(F)(F)C(F)(F)C(F)(F)C(F)(F)C(F)(F)F
active: [16] 14 µM
not listed: [12]
inactive: all other assays above

CCC(=C(c1ccc(O)cc1)c1ccc(OCCN(C)C)cc1)c1ccccc1
active: [1] 76.5 µM | [2] 91.8 µM | [3] 93.2 µM | [5] 89.3 µM | [8] 88.8 µM | [9] 72.4 µM | MYC, MYC (gene 4609) 77.7 µM | [15] 93.4 µM
not listed: [12]
inactive: all other assays above

COc1ccc([N+](=O)[O-])cc1N
not listed: [12]
inactive: all other assays above

CC(C)CCCCCCOC(=O)CCCCC(=O)OCCCCCCC(C)C
not listed: [12]
inactive: all other assays above

CCCCCCCCCCCCCCCS(=O)(=O)Oc1ccccc1
not listed: [12]
inactive: all other assays above

CC(C)(C)c1ccc(O)c(C(C)(C)C)c1
active: [12] 0.162 µM
not listed: [19]
inactive: all other assays above

CC(=O)NC1(c2cccc(F)c2)CCN(CC[C@@]2(c3ccc(Cl)c(Cl)c3)CN(c3ccccc3)C(=O)CO2)CC1
active: [1] 41.5 µM | [2] 76.2 µM | [3] 77.5 µM | [5] 62.1 µM | [7] 23.1 µM | [9] 71 µM | [14] 65.3 µM | [15] 77.2 µM | [18] 76.3 µM
not listed: [12]
inactive: all other assays above

C#C[C@]1(O)CC[C@H]2[C@@H]3CCC4=CC(=O)CC[C@@H]4[C@H]3CC[C@@]21C
active: [10] 7.81 µM | [11] 0.321 µM | [15] 32.1 µM
not listed: [12] | [19]
inactive: all other assays above

Cc1oc(-c2ccccc2)nc1CCOc1ccc(C[C@H](Nc2ccccc2C(=O)c2ccccc2)C(=O)O)cc1
inactive: [6] | [7] | [8]
active: [1] 30.9 µM | [2] 26.3 µM | [3] 30.6 µM | [19] 15.8 µM | [4] 13.2 µM | [5] 16.5 µM | [9] 25 µM | MYC, MYC (gene 4609) 12.5 µM | [10] 50 µM | [11] 20.8 µM | [13] 29.1 µM | [14] 23 µM | [15] 50 µM | [16] 0.338 µM | [17] 29.6 µM | [18] 11.9 µM
